Giardia kill – kills Giardia lamblia; Giardia lamblia trophozoite viability; activity change, % at 7.66 µM, hits read low; actives 0.15% (n = 340,000); AID 540267; in the data active = activity change below about -80%; inconclusive = between about -30% and that limit;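 also: parasites exposed to compound for two days anaerobically before the ATP read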
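Luminescent ATP signal served as the viability read-out, measured 15-30 min after adding ATP detection reagent to trophozoites that had been incubated with compounds for 48 hrs at 37 deg C anaerobically at 100 cells/well.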
a7 integrin act – activates integrin-mediated alleviation for muscular dystrophy; alpha7betagal myoblasts, beta-gal FDG fluorescence, 48 h; Potency, µM (highest dose often 38.3 µM), most hits filed as activators; actives 0.064% (n = 350,000); also: nearly all actives have a fitted effect of over 60% in size
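Alpha7betagal+/- myoblasts (passage 13) were plated 16-24 hr, then exposed to compounds (1:260 dilution of DMSO stock) for 48 hours at 37C. After MPER lysis, β-galactosidase reporter activity was read as FDG fluorescence (ex 480/em 540) after 30 minutes.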
VP16 counter – Gal4-VP16 reporter inhibition counter-screen. Drosophila S2 Gal4-VP16 UAS-luciferase, luminescence, 20 h. Potency, µM (titrated, usually from 53.6 µM), usual class: inhibitors. actives 3.5% (n = 310,000). AID 2546;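 also: Gal4-VP16 expression switched on by copper sulfate through the metallothionein promoter; nearly all actives have a fitted effect of over 50% in size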
ERG Ets-DNA blk – ERG Ets/DNA interaction inhibition; Potency, µM (doses to about 76.9 µM), actives largely listed as inhibitors; actives 0.028% (n = 370,000); fluorescence polarization, His-ERG Ets domain / labelled DNA; P11308; AID 624246; active = well fitted inhibition curve with a large enough effect in the polarisation, with a control signal flat; inconclusive = small, poorly fitted or top-dose-only effect, or effect the other way, or a change in a side signal; inactive = no such curve, though single readings can be large or run the other way; the % refers to the polarisation;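 also: polarization taken with two DNA probes labelled with fluorescein and Texas red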
Target sequence (P11308 whole entry, looked up, the tested form may be a part): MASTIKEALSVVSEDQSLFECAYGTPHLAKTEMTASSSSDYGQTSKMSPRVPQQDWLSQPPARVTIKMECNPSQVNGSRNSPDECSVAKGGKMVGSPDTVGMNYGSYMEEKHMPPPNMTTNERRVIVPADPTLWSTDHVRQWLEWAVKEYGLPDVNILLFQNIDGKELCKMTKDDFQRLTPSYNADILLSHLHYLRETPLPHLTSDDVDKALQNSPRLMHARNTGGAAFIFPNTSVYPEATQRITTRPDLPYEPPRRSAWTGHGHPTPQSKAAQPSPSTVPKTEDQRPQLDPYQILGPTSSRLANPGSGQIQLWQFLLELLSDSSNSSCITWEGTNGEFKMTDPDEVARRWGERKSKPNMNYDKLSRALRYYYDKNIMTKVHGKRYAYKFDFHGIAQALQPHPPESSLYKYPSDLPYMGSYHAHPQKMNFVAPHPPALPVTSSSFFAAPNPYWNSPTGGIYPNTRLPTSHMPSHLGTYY
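His-tagged ERG Ets domain (1 uM in the protein solution; 300mM KCl, 50mM Tris-HCl, 1mM EDTA, 1mM DTT, pH 7.5) received compound, then a probe mix of 5 nM fluorescein-DNA and 100nM Texas-615-DNA. Fluorescence polarization was read for both dyes.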
RORgamma inh – blocks mouse ROR gamma transcriptional activity. Potency, µM (titrated, usually from 53.6 µM), hits mostly inhibitors. P51450. Drosophila S2 Gal4-RORgamma UAS-luciferase reporter, 20 h. actives 5.4% (n = 310,000); also: nearly all actives have a fitted effect of over 60% in size
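A Gal4/UAS one-hybrid system in insect cells: metallothionein-promoter Gal4–ROR gamma fusion plus Photinus luciferase reporter. Copper sulfate 700 uM final, 20 hr ambient incubation, luminescent detection after 10 min with reagent.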
A number is an active result; – = inactive; ? = inconclusive; · = not tested or not shown; [ ] = another dose, or the depositor's remark. This is one part of a sample in which hits are shown more often than they occur. Unless noted, calls follow the shape of the dose curve; as a rule, active = well fitted curve in the direction sought with a large enough effect; inconclusive = small, poorly fitted or top-dose-only effect, or another doubt; inactive = no such curve, though single readings can be large; an effect the other way counts as inactive or inconclusive.

SMILES	Giardia kill	a7 integrin act	VP16 counter	ERG Ets-DNA blk	RORgamma inh
Cc1cccc(N2CCN(c3ncnc4c3nc3n4CCCCC3)CC2C)c1 (centres undefined)	·	·	·	–	·
O=S(NCc1ccco1)C12CC3CC(CC(C3)C1)C2 (centres undefined)	–	–	–	·	–
Cc1cc(S(=O)(=O)N2CCCC(C(=O)Nc3ccc(C(=O)O)cc3)C2)ccc1Cl (centres undefined)	–	–	–	–	–
CCc1ccc(NC(=O)CC2C(=O)N(c3ccc(Cl)cc3)C(=O)N2Cc2ccco2)cc1 (centres undefined)	·	·	·	–	·
Cc1ccc(/C=N/NC(=O)CN2CCN(S(=O)(=O)c3ccc(Br)cc3)CC2)s1	–	–	?	–	?
COc1ccc(NC(=O)CCc2nc3ccccc3c(=O)[nH]2)cc1S(=O)(=O)N1CCCCC1	–	–	·	–	·
CCOC(=O)C(C)Sc1nnc(NC(=O)c2ccc3c(c2)OCO3)s1 (centres undefined)	–	–	–	–	10µM
O=C(NCc1ccc(Cl)cc1)c1cnc(N2CCOCC2)c2ccccc12	·	·	·	–	·
CC#CCOC(=O)c1c(C)nc2sc3c(c2c1N)CC[C@@H](O)C3	·	·	?	·	7.08µM
Cc1ccc(Sc2ncnc(N)c2[N+](=O)[O-])cc1	–	–	–	–	–
CC(C)CNC(=S)Nc1ccc(Oc2ccccc2)cc1	–	–	4µM	?	3.5µM
COCCCNC(=S)NNC(=S)Nc1ccc(F)cc1F	–	–	–	–	7.1µM
Cc1ccc(OCc2n[nH]c(=S)n2N)cc1C	–	–	–	–	7.9µM
CC1C=CCC2C(=O)N(c3cc(Cl)ccc3O)C(=O)C12 (centres undefined)	–	–	–	–	–
Cc1ccccc1OCCn1c(C)nc2ccccc21	–	–	7.9µM	–	–[1.91 µM]
COc1ccc(OC)c(NC(=O)CC(=O)Nc2ccc3nc4n(c(=O)c3c2)CCCCC4)c1	·	·	·	–	·
O=C(Nc1ccc(Br)cc1)c1cc([N+](=O)[O-])cc([N+](=O)[O-])c1	?	–	?	–	–[1.91 µM]
O=C(Nc1ccccc1Cl)c1ccc([N+](=O)[O-])o1	-83	–	16µM	–	10µM
CCn1cc(CNC(=O)c2cc(-c3ccc(C)cc3)nc3ccc(Br)cc23)c(C)n1	·	·	·	–	·
Cc1ccc(/C=C2\SC(=S)N(CC3CCCO3)C2=O)o1 (centres undefined)	–	–	?	–	13µM
COc1cc([N+](=O)[O-])cc(/C=N\NC(=O)C2COc3ccccc3O2)c1O (centres undefined)	–	–	3.2µM	–	0.45µM
CCn1c(-c2csc(-c3ccccc3)n2)n[nH]c1=S	–	–	6.3µM	–	2.5µM
Cc1cc(SCC(=O)OC/C(O)=C(\C#N)c2nc3ccccc3[nH]2)c(C)cc1Br	–	–	18µM	–	6.3µM
CN(C)/C=N/C(=S)Nc1ccc(Cl)cc1Cl	–	–	–[10 µM]	–	12.6µM
C#CCOc1c(Cl)cc(/C=C2/C(=O)ON=C2C)cc1OC	–	–	–	–	–
SMILES	Giardia kill	a7 integrin act	VP16 counter	ERG Ets-DNA blk	RORgamma inh
CSc1cccc2sc(NC(=O)C3=COCCO3)nc12	–	–	·	–	·
CCCCc1cc(=O)oc2cc(O)cc(O)c12	–	–	22µM	–	–
CC(=O)OC[C@@H]1O[C@@H](O/N=C2/C[C@@H](O)[C@@H](O)[C@@H]3[C@@H]4C(=O)N(C(C)(C)C)C(=O)[C@H]4CC[C@@H]23)[C@H](OC(C)=O)[C@H](OC(C)=O)[C@@H]1OC(C)=O	·	·	–[10 µM]	·	–[10 µM]
Cn1c(/C(C#N)=C(\O)c2cc(Cl)sc2Cl)nc2ccccc21	–	–	4.47µM	–	4.47µM
COC(=O)[C@@]1(Cc2ccc(OC)cc2)[C@@H]2[C@@H](CC(=O)[C@H]2CC(=O)C(=O)N2CCCC2)CN1C(=O)c1ccccc1	·	·	–	·	–
COc1ccc(-c2c(C)[nH]n3c(=O)c(Cc4ccccc4)c(C)nc23)cc1	–	–	3.2µM	–	2.5µM
COc1cccc(C2CC(=O)Nc3cc(OC)c(OC)cc32)c1 (centres undefined)	–	?	–	–	?
CCCOc1ccc(Cn2cnc3ccccc32)cc1	–	–	?	–	16µM
CCc1ccccc1Nc1nc2ccccc2n1CC	–	–	?	–	14.1µM
COc1cc(CCCN2C(=S)NC[C@@H]2c2ccccc2)cc(OC)c1OC	?	–	?	–	10µM

Source: PubChem BioAssay
